Test results published in PubChem BioAssay (EPA / NIEHS).
Records with an inconclusive call do not appear. Active and inactive are the calls of the source. Rule for the calls, unless noted: active = hit-call score of the fitted dose curve at least 0.9, where 1 is the maximum; inactive = score below 0.9.

Columns and labels:
[1] = IUF_NPC1b_proliferation_BrdU_72hr: Leibniz Research Institute for Environmental Medicine (IUF) 72-hour Neural Progenitor Cell Bromodeoxyuridine (BrdU) Proliferation Assay (NPC1b) (AID 2284207)
In short: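 Human fetal cortex-derived (GW 16-19) neural progenitor spheres, 0.25-0.35 mm, one per well in EGF/FGF proliferation medium, exposed to compound for 72 h at 37C, pH 7.2-7.6. BrdU incorporation over the final 16 h read by luminescence ELISA, relative to DMSO.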

[2] = IUF_NPC1a_proliferation_area_72hr: Leibniz Research Institute for Environmental Medicine (IUF) 72-hour Neural Progenitor Cell Proliferation Area Assay (NPC1a) (AID 2284208)
In short: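 Proliferation read as increase in sphere area by phase-contrast imaging over 72 h continuous compound exposure (no renewal) of hNPC spheres grown with EGF/FGF at 37C, 5% CO2. Growth-factor withdrawal served as positive control; DMSO as baseline.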

[3] = IUF_NPC1_viability_72hr: Viability Assessment at 72 hours in the Leibniz Research Institute for Environmental Medicine (IUF) Neural Progenitor Cell Proliferation Assay (NPC1) (AID 2284209)
In short: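 Spheres of primary human neural progenitors were plated singly in proliferation medium and treated for 72 h. Mitochondrial reduction of resazurin was then measured by fluorescence and analysed against DMSO controls.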

[4] = CCTE_Mundy_HCI_Cortical_Synap_Neur_Matur_NeuriteSpotCountPerNeuriteLength: CCTE's Synaptogenesis and Neurite Maturation Assay in rat cortical cells for Neurite Spot Count per Neurite Length, Mundy Lab (AID 2284210)
In short: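 Synaptophysin spots per unit neurite length, measured by automated imaging of MAP2/synaptophysin/Hoechst-stained neurons. Cultures from rat cortex received chemical at DIV 7 with media change through DIV 12; glial growth arrested by AraC at DIV 5; DMSO baseline.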

[5] = CCTE_Mundy_HCI_Cortical_NOG_NeuriteLength: CCTE's Neurite Outgrowth Assay in rat cortical cells for Neurite Length, Mundy Lab (AID 2284213)
In short: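 First, rat primary cortical cells were plated and, 2 h later, given test chemical as a 1/10 dilution. Finally, βIII-tubulin immunostaining enabled automated imaging of neurite length.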

[6] = CCTE_Mundy_HCI_Cortical_Synap_Neur_Matur_NeuriteLength: CCTE's Synaptogenesis and Neurite Maturation Assay in rat cortical cells for Neurite Length, Mundy Lab (AID 2284214)
In short: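 Cultures of rat primary cortical cells received chemical at DIV 7 and were fixed at DIV 12, after glial arrest with AraC at DIV 5. Neurite length was measured by automated imaging of MAP2 immunofluorescence.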

[7] = CCTE_Mundy_HCI_Cortical_Synap_Neur_Matur_NeuriteSpotCountPerNeuron: CCTE's Synaptogenesis and Neurite Maturation Assay in rat cortical cells for Neurite Spot Count per Neuron Count, Mundy Lab (AID 2284215)
In short: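 High-content imaging counts synaptophysin puncta along MAP2-labelled neurites per neuron after chemical exposure of rat cortical cells from DIV 7 to termination at DIV 12 (AraC added DIV 5). Loss of signal relative to DMSO.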

[8] = CCTE_Mundy_HCI_hN2_NOG_NeuriteCount: CCTE's Neurite Outgrowth Assay in human hN2 cells for Neurite Count, Mundy Lab (AID 2284219; active = hit-call score of the fitted dose curve at least 0.9, where 1 is the maximum)
In short: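 In this morphology assay, hNP1-derived neurons received test chemical 2 h post-plating and were fixed two days later in warm paraformaldehyde/sucrose containing Hoechst 33342. Neurites, labelled by rabbit anti-βIII-tubulin (1:800) and Alexa Fluor-488 (1:500), were counted automatically.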

[9] = CCTE_Mundy_HCI_hN2_NOG_NeuriteLength: CCTE's Neurite Outgrowth Assay in human hN2 cells for Neurite Length, Mundy Lab (AID 2284220; active = hit-call score of the fitted dose curve at least 0.9, where 1 is the maximum)
In short: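 Plate hNP1-derived neurons, then add chemical 2 h later as a 1/10 dilution. Stain with anti-βIII-tubulin then Alexa Fluor-488 secondary, and image automatically to measure neurite length.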

[10] = CCTE_Mundy_HCI_hN2_NOG_NeuronCount: CCTE's Neurite Outgrowth Assay in human hN2 cells for Neuron Count, Mundy Lab (AID 2284221; active = hit-call score of the fitted dose curve at least 0.9, where 1 is the maximum)
In short: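 Read-out is the number of betaIII-tubulin-positive neurons imaged by automated high-content analysis, with DMSO as negative control.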

[11] = CCTE_Mundy_HCI_Cortical_Synap_Neur_Matur_CellBodySpotCount: CCTE's Synaptogenesis and Neurite Maturation Assay in rat cortical cells for Cell Body Spot Count, Mundy Lab (AID 2284223)
In short: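 High-content imaging counts synaptophysin puncta on neuronal cell bodies per neuron after MAP2/synaptophysin immunostaining. Rat primary cortical cells, glia arrested with AraC at DIV 5, were exposed DIV 7–12; signal decrease measured against DMSO.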

[12] = UKN4_HCS_LUHMES_cell_viability: Viability Assessment in the University of Konstanz (UKN) Leist Lab Neurite Outgrowth Assay in human LUHMES cells (UKN4) (AID 2284232)
In short: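 Cells switched to differentiation medium at day 0, replated on day 2 in medium lacking cAMP and GDNF, and compound-treated once attached. Live staining began 23.5 h later, imaging followed at 24 h.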

[13] = UKN2_HCS_IMR90_cell_viability: Viability Assessment in the University of Konstanz (UKN) Leist Lab Neural Crest Cell Migration Assay in human induced IMR90 Pluripotent Stem Cells (UKN2) (AID 2284233);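 note: cells exposed to compound for 24 h after a 24 h migration phase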
In short: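 After calcein-AM/Hoechst staining, viability is quantified by high-content fluorescence imaging, relative to DMSO, in iPSC (IMR90)-derived neural crest cells. Exposure lasts 24 h, starting after a 24 h migration period on PLO/laminin/fibronectin coating.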

[14] = CCTE_Mundy_HCI_Cortical_NOG_NeuronCount: CCTE's Neurite Outgrowth Assay in rat cortical cells for Neuron Count, Mundy Lab (AID 2284236; active = hit-call score of the fitted dose curve at least 0.9, where 1 is the maximum;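 note: neurons counted by imaging betaIII-tubulin and Hoechst stained cortical cells; cells exposed to compound for about 48 hours before fixation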)
In short: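 Read-out: neuron number by high-content imaging of betaIII-tubulin (Alexa Fluor-488) and Hoechst-labelled rat primary cortical cells.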

[15] = IUF_NPC2c_oligodendrocyte_migration_120hr: Leibniz Research Institute for Environmental Medicine (IUF) 120-hour Neural Progenitor Cell Migration Assay for Oligodendrocyte Migration (NPC2c) (AID 2284297);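 note: O4-positive oligodendrocyte migration distance divided by radial glia migration distance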
In short: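 Exposure runs 5 days from differentiation onset at 37C, seven concentrations plus solvent control, DMSO at most 0.1%, applied to primary hNPC spheres on laminin. After fixation, O4 immunostaining gives oligodendrocyte distance from the sphere core, relative to radial glia migration.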

[16] = IUF_NPC2a_radial_glia_migration_120hr: Leibniz Research Institute for Environmental Medicine (IUF) 120-hour Neural Progenitor Cell Migration Assay for Radial Glia Migration (NPC2a) (AID 2284298)
In short: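 Migration distance in um, sphere core edge to migration-area edge, derived by nuclei-density algorithm from Hoechst images after 120 h compound exposure. Primary hNPC spheres differentiated on poly-D-lysine/laminin in N2 medium, 37C; medium half-replaced day 3.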

[17] = IUF_NPC2a_radial_glia_migration_72hr: Leibniz Research Institute for Environmental Medicine (IUF) 72-hour Neural Progenitor Cell Migration Assay for Radial Glia Migration (NPC2a) (AID 2284299)
In short: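 Single 0.3 mm neurospheres were plated per well in N2 differentiation medium and exposed from the start of differentiation. After 72 hours, brightfield images were taken and radial glia migration from the sphere core edge was measured manually in four directions, averaged per well.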

[18] = IUF_NPC2b_neuronal_migration_120hr: Leibniz Research Institute for Environmental Medicine (IUF) 120-hour Neural Progenitor Cell Migration Assay for Neuron Migration (NPC2b) (AID 2284300)
In short: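 TUBB3-positive neurons are imaged after 120 h of differentiation, and their mean distance from the sphere edge is normalised to radial glia migration. Single 0.3 mm fetal hNPC spheres on poly-D-lysine/laminin received 7 compound concentrations, ≤0.1% DMSO, refreshed at day 3.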

[19] = IUF_NPC3_neuronal_differentiation_120hr: Leibniz Research Institute for Environmental Medicine (IUF) 120-hour Neuronal Differentiation Assay (NPC3) (AID 2284301)
In short: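 Value is percent TUBB3-positive neurons among Hoechst-stained nuclei in the migration area, scored by trained CNN after 120 h differentiation. Primary hNPC spheres on poly-D-lysine/laminin, N2 medium, continuous dosing from day 0, half-refeed day 3; DMSO reference.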

[20] = IUF_NPC4_neurite_length_120hr: Leibniz Research Institute for Environmental Medicine (IUF) 120-hour Neuronal Morphology Assay for Neurite Length (NPC4) (AID 2284302)
In short: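 Neurite length, the mean in um across TUBB3-stained neurons, is derived by skeletonization of high-content images after 120 h differentiation. Compound exposure, 7 concentrations plus solvent control, ran from plating of hNPC spheres on poly-D-lysine/laminin, with medium half-replaced on day 3.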

[21] = IUF_NPC5_oligodendrocyte_differentiation_120hr: Leibniz Research Institute for Environmental Medicine (IUF) 120-hour Oligodendrocyte Differentiation Assay (NPC5) (AID 2284304; active = hit-call score of the fitted dose curve at least 0.9, where 1 is the maximum;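 note: primary human fetal neural progenitor spheres plated to migrate and differentiate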)
In short: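 Oligodendrocyte differentiation scored as O4-positive cells, found by CNN image analysis, as percent of Hoechst-stained nuclei in the migration area. Scoring followed 5 days of exposure of plated hNPC neurospheres differentiating in DMEM/F12 N2 medium at 37C, with compound refreshed at day 3.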

[22] = IUF_NPC4_neurite_area_120hr: Leibniz Research Institute for Environmental Medicine (IUF) 120-hour Neuronal Morphology Assay for Neurite Area (NPC4) (AID 2284305; active = hit-call score of the fitted dose curve at least 0.9, where 1 is the maximum)
In short: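 Neurite area (pixels, nuclei excluded) of TUBB3-positive neurons from hNPC spheres differentiating 5 days under continuous exposure at 37 C, 5% CO2. High-content imaging; loss of signal versus DMSO control across 7 concentrations.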

[23] = IUF_NPC2-5_cytotoxicity_72hr: Cytotoxicity Assessment at 72 hours in the Leibniz Research Institute for Environmental Medicine (IUF) Neural Progenitor Cell Migration and Differentiation Assay for Cytotoxicity (NPC2-5) (AID 2284306; active = hit-call score of the fitted dose curve at least 0.9, where 1 is the maximum;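 note: LDH release into supernatant measured by resorufin fluorescence marking membrane damage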)
In short: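 Membrane-integrity cytotoxicity at 72 h, read as LDH-driven resorufin fluorescence in supernatant. hNPC spheres from fetal cortex differentiate on coated plates in N2 medium, 37C, 5% CO2; seven serial compound concentrations plus solvent control (DMSO ≤0.1%).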

[24] = IUF_NPC2-5_cytotoxicity_120hr: Cytotoxicity Assessment at 120 hours in the Leibniz Research Institute for Environmental Medicine (IUF) Neural Progenitor Cell Migration and Differentiation Assay (NPC2-5) (AID 2284307; active = hit-call score of the fitted dose curve at least 0.9, where 1 is the maximum)
In short: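 Membrane-integrity loss measured as LDH activity in medium supernatant via resazurin-to-resorufin fluorescence after 120 h exposure. hNPC spheres from GW 16-19 fetal cortex differentiated on poly-D-lysine/laminin, 37C, medium half-refreshed day 3; seven concentrations, DMSO max 0.1%.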

[25] = IUF_NPC2-5_cell_number_120hr: Cell Number Assessment at 120 hours in the Leibniz Research Institute for Environmental Medicine (IUF) Neural Progenitor Cell Migration and Differentiation Assay (NPC2-5) (AID 2284308);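 note: count of Hoechst-stained nuclei in migration zone around plated human neural progenitor spheres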
In short: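 Counting of all Hoechst-stained nuclei in the migration area at 120 h, versus DMSO control. Primary hNPC spheres differentiated on poly-D-lysine/laminin in N2 medium at 37C, dosed from day 0 (7 concentrations, DMSO ≤0.1%), half-refed day 3.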

[26] = IUF_NPC2-5_viability_120hr: Viability Assessment at 120 hours in the Leibniz Research Institute for Environmental Medicine (IUF) Neural Progenitor Cell Migration and Differentiation Assay (NPC2-5) (AID 2284312)
In short: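 Alamar blue resorufin fluorescence read after 5 days of differentiation, with compound present from day 0 and replenished at day 3. Primary hNPC spheres on laminin-coated plates, 37C; seven concentrations plus solvent control, fitted against DMSO.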

Measured: outcome

CC(C)(C)NCC(O)c1cc(O)cc(O)c1 (stereo unspecified)
inactive: all assays above
